Data on 15 compounds can be found in PubChem BioAssay (EPA / NIEHS).

Values joined by “and” are separate entries in the source; they are usually repeats but may differ in a detail not shown here. Equal values may be shown once. Active and inactive are the calls of the source. The calls were made as follows: active = hit-call score of the fitted dose curve at least 0.9, where 1 is the maximum; inactive = score below 0.9.

This experiment can be described thus: CCTE_Shafer_MEA_dev_spike_duration_mean: CCTE's Neural Network Formation Assay for Mean Spike Duration, Shafer Lab (AID 2284051).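 As to AC50: potency for a decrease in mean network spike duration versus DMSO.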 On the procedure:
CCTE_Shafer_MEA_dev assay is conducted using Axion Biosystems 48 well microelectrode array (MEA) plates and Maestro recording system. Each well of the MEA plate contains a grid of 16 microelectrodes embedded in the culture surface. Electrically active cells, such as neurons, can be cultured over the electrodes, and electrical activity in these cells can be recorded extracellularly. The spontaneous firing of neurons is captured from each electrode on a microsecond timescale providing both temporally and spatially precise data. […] The CCTE_Shafer_MEA_dev assay uses primary cultures of rat cortical neurons. Recordings are made on days post-plating 5, 7, 9 and 12. As these cultures mature over time, neural networks develop functional activity and form cohesive networks in which electrical activity can be highly coordinated. CCTE_Shafer_MEA_dev_spike_duration_mean is 1 of 19 assay components of the CCTE_Shafer_MEA_dev assay. It measures the average duration of network spikes (temporally-clustered groups of action potential firing across multiple electrodes) during a recording in a microelectrode array (MEA) using Axion Biosystems Maestro 768 channel amplifier with the AxIS adaptive spike detector. To collapse across multiple recordings made on days post-plating 5, 7, 9 and 12, the trapezoidal area-under-the-curve of the component is calculated.Data from the assay component CCTE_Shafer_MEA_dev_spike_duration_mean was analyzed into 1 assay endpoint. This assay endpoint, CCTE_Shafer_MEA_dev_spike_duration_mean, was analyzed in the negative analysis fitting direction relative to DMSO as the negative control and baseline of activity. Using a type of functional reporter, gain or loss-of-signal activity can be used to understand electrical activity.
On the day prior to culture, each well was coated thoroughly with 150 uL of 0.05% polyethyleneimine (PEI, Sigma Cat P3143) in 50 mM HEPES (Sigma Cat H7523) at a pH of 8. The plate was incubated at 37C for one hour. PEI was rinsed out with 500 uL of sterile water three times. Plates were stored at 4C until the day of culture. This culture was plated at a seeding density of 1.5 x 10^5 cells/well on a 48-well MEA plate, prepared as described above. Cells were administered via a 25 uL media/laminin ([…]; Sigma Cat L2020-1MG) drop directly onto the microelectrode array, as adding the cells with the laminin results in better attachment than pre-coating with laminin. After 2 hours, an additional 475 uL of cortical media was added and the cells returned to the incubator. Exposure starts at day 0 of plating and is continued over twelve days of network development until the experiment is terminated. Cells are fed with fresh medium on DIV 5 and 9, following the recordings on those days. The entire volume of media in the well is exchanged and any vehicle or compound treatment is renewed. Complete details are found in OP-NHEERL/ISTD/SBB/TJS/2015-03-r0 (available on request, email shafer.tim@epa.gov). Measurement of the electrical activity is non-invasive, and recordings can be made from the same plate over multiple different days of the culture. In cortical neurons, this allows for the measurement of extracellular action potentials over the period during which networks form in the MEA plate.
`CC1(C)S[C@@H]2[C@H](NC(=O)[C@H](N)c3ccc(O)cc3)C(=O)N2[C@H]1C(=O)O`: the compound was classed as inactive.

Take `[Cl-].[Cl-].[NH2-].[NH2-].[Pt+4]`: the compound was called inactive.

For the compound `C[C@H](CS)C(=O)N1CCC[C@H]1C(=O)O`, the compound was classed as inactive.

With `Cc1c(O)cccc1C(=O)N[C@@H](CSc1ccccc1)[C@H](O)CN1C[C@H]2CCCC[C@H]2C[C@H]1C(=O)NC(C)(C)C`, the AC50 was 559 nM (active).

As to `CC[C@H](C)C(=O)O[C@H]1CCC=C2C=C[C@H](C)[C@H](CC[C@@H]3C[C@@H](O)CC(=O)O3)[C@H]21`, the concentration at half-maximal activity (AC50) is 1.05 µM (active) and 983 nM (active).

Turning to `NC(N)=Nc1nc(CSCCC(N)=NS(N)(=O)=O)cs1`, the compound was called inactive.

`CC(C)(C)NCC(O)c1cc(O)cc(O)c1` (stereo not given): the call was inactive.

As for `CNCCC(Oc1ccc(C(F)(F)F)cc1)c1ccccc1` (stereo not given), the AC50 was 1880 nM (active).

Consider `COc1ccc2cc3[n+](cc2c1OC)CCc1cc2c(cc1-3)OCO2`, for which the half-maximal activity concentration (AC50) was 130 nM (active).

As to `c1cc2ccc3ccc4ccc5cccc6c(c1)c2c3c4c56`, the compound was called inactive.

For the compound `CN(C)C(=O)C(CCN1CCC(O)(c2ccc(Cl)cc2)CC1)(c1ccccc1)c1ccccc1`, the AC50 was 511 nM (active) and 18.7 nM (active) and 1.15 µM (active).

Turning to `CN(C)CCC(c1ccc(Cl)cc1)c1ccccn1` (stereo not given), the result was inactive.

For `CC1(C)S[C@@H]2[C@H](NC(=O)[C@H](N)c3ccccc3)C(=O)N2[C@H]1C(=O)O`, the outcome was inactive.

On to `c1ccc2cc3c4ccccc4c4ccccc4c3cc2c1`, for which the AC50 is 2970 nM (active).

Take `C[C@@H]1C[C@H]2[C@@H]3CCC4=CC(=O)C=C[C@]4(C)[C@@]3(F)[C@@H](O)C[C@]2(C)[C@@]1(O)C(=O)CO`: the compound was called inactive.

Broadly, the AC50 is the midpoint of the concentration-response curve, whichever way the signal moves.
